# Source: PubChem BioAssay (EPA / NIEHS)
# The source made the active and inactive calls. Rule for the calls: active = hit-call score of the fitted dose curve at least 0.9, where 1 is the maximum; inactive = score below 0.9.
# Key:
# [1] = read-out: Plasminogen activator inhibitor-1 (PAI1), SERPINE1 (gene 5054); assay: BSK_MyoF_PAI1: BioMAP Diversity Plus: MyoF Assay for Plasminogen activator inhibitor-1 (PAI1) Biomarker Activity (AID 2284256); conditions: primary human lung fibroblasts;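 note: PAI-1 protein level measured by ELISA in fibroblast cultures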
# Summary of the method: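 Activity reflects increased PAI-1, determined by ELISA and compared with DMSO, in human lung fibroblasts treated for 24 h.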
# [2] = read-out: Interleukin-8 (IL8), CXCL8 (gene 3576); assay: BSK_MyoF_IL8: BioMAP Diversity Plus: MyoF Assay for Interleukin-8 (IL8) Biomarker Activity (AID 2284261); conditions: primary human lung fibroblasts
# Summary of the method: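 In this multiplexed primary-cell system, fibroblasts from human lung are treated with chemicals, and IL-8 is detected by ELISA at 24 h, with DMSO serving as the negative reference.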
# Decorin, DCN (gene 1634) = assay: BSK_MyoF_Decorin: BioMAP Diversity Plus: MyoF Assay for Decorin Biomarker Activity (AID 2284265); conditions: primary human lung fibroblasts
# Summary of the method: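 Lung fibroblast cultures, 24 h chemical exposure. Decorin by ELISA, positive fitting direction, DMSO baseline.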
# [3] = BSK_MyoF_SRB: Viability Assessment in the BioMAP Diversity Plus: MyoF Assay (AID 2284267); conditions: primary human lung fibroblasts;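 note: total protein by SRB absorbance in parallel cultures as cytotoxicity measure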
# Summary of the method: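 Lung fibroblast cultures, 24 h post-dose; fix 10% TCA, stain 0.1% SRB, read 560 nm. Signal = total protein as cytotoxicity measure; fitted relative to DMSO negative control.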
# [4] = read-out: Matrix Metallopeptidase 1 (MMP1), MMP1 (gene 4312); assay: BSK_MyoF_MMP1: BioMAP Diversity Plus: MyoF Assay for Matrix Metallopeptidase 1 (MMP1) Biomarker Activity (AID 2284268); conditions: primary human lung fibroblasts
# Summary of the method: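 MMP1 measured by ELISA 24 h after dosing primary human lung fibroblasts; cytotoxicity checked in parallel cultures by sulforhodamine B total-protein staining read at 560 nm.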
# [5] = read-out: TIMP metallopeptidase inhibitor 1 (TIMP1), TIMP1 (gene 7076); assay: BSK_MyoF_TIMP1: BioMAP Diversity Plus: MyoF Assay for TIMP metallopeptidase inhibitor 1 (TIMP1) Biomarker Activity (AID 2284269); conditions: primary human lung fibroblasts
# Summary of the method: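 TIMP-1 levels were determined by ELISA in human lung fibroblasts treated for 24 h. DMSO served as negative control and baseline for upward curve fitting.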
# [6] = read-out: Plasminogen activator inhibitor-1 (PAI1), SERPINE1 (gene 5054); assay: BSK_KF3CT_PAI1: BioMAP Diversity Plus: KF3CT Assay for Plasminogen activator inhibitor-1 (PAI1) Biomarker Activity (AID 2284252); conditions: primary human keratinocytes with fibroblasts
# Summary of the method: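 Keratinocyte + dermal fibroblast co-culture (human primary); 24 h post-dose; PAI-1 by ELISA; gain-of-signal fit vs DMSO control.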
# [7] = read-out: Interleukin-8 (IL8), CXCL8 (gene 3576); assay: BSK_KF3CT_IL8: BioMAP Diversity Plus: KF3CT Assay for Interleukin-8 (IL8) Biomarker Activity (AID 2284254); conditions: primary human keratinocytes with fibroblasts
# Summary of the method: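 ELISA detection of IL-8 from a human skin co-culture, keratinocytes with foreskin fibroblasts, at 24 h following chemical exposure, with gain of signal scored against DMSO controls.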
# [8] = read-out: Monocyte Chemoattractant Protein-1 (MCP1), CCL2 (gene 6347); assay: BSK_IMphg_MCP1: BioMAP Diversity Plus: IMphg Assay for Monocyte Chemoattractant Protein-1 (MCP1) Biomarker Activity (AID 2284253); conditions: primary human endothelial cells with macrophages
# Summary of the method: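 ELISA readout of MCP-1 at 24 hours in IMphg co-cultures of venular endothelial cells and macrophages, normalised to DMSO; parallel cultures stained with sulforhodamine B for overt cytotoxicity.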
# [9] = read-out: Macrophage Inflammatory Protein-1 Alpha (MIP1a), CCL3 (gene 6348); assay: BSK_IMphg_MIP1a: BioMAP Diversity Plus: IMphg Assay for Macrophage Inflammatory Protein-1 Alpha (MIP1a) Biomarker Activity (AID 2284255); conditions: primary human endothelial cells with macrophages
# Summary of the method: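 MIP-1a protein levels were quantified by ELISA after 24 h treatment of human endothelial cell–macrophage co-cultures, compared with DMSO. Parallel cultures were fixed with TCA and stained with 0.1% SRB to gauge overt cytotoxicity.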
# CD69, CD69 (gene 969) = assay: BSK_IMphg_CD69: BioMAP Diversity Plus: IMphg Assay for CD69 Biomarker Activity (AID 2284257); conditions: primary human endothelial cells with macrophages
# Summary of the method: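 Readout is ELISA for CD69 in primary human venular endothelial cell/macrophage co-culture, taken at 24 h post-dosing. SRB staining of parallel cultures gauged overt cytotoxicity; signal increase versus DMSO defined activity.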
# [10] = read-out: Eotaxin 3, CCL26 (gene 10344); assay: BSK_BF4T_Eotaxin3: BioMAP Diversity Plus: BF4T Assay for Eotaxin 3 Biomarker Activity (AID 2284258); conditions: primary human bronchial epithelial cells with fibroblasts
# Summary of the method: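 ELISA measurement of Eotaxin-3 after 24 h chemical exposure in a bronchial epithelial/dermal fibroblast co-culture, with DMSO as baseline. Parallel SRB staining (0.1% SRB after 10% TCA fixation, 560 nm) flagged overt cytotoxicity.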
# [11] = read-out: Monocyte Chemoattractant Protein-1 (MCP1), CCL2 (gene 6347); assay: BSK_BF4T_MCP1: BioMAP Diversity Plus: BF4T Assay for Monocyte Chemoattractant Protein-1 (MCP1) Biomarker Activity (AID 2284259); conditions: primary human bronchial epithelial cells with fibroblasts
# Summary of the method: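 MCP-1 ELISA readout taken 24 h after dosing in the BF4T system (bronchial epithelial cells plus dermal fibroblasts). Parallel SRB total-protein staining flagged cytotoxicity; DMSO served as baseline, positive fitting direction.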
# [12] = read-out: Intercellular Adhesion Molecule 1 (ICAM1), ICAM1 (gene 3383); assay: BSK_BF4T_ICAM1: BioMAP Diversity Plus: BF4T Assay for Intercellular Adhesion Molecule 1 (ICAM1) Biomarker Activity (AID 2284260); conditions: primary human bronchial epithelial cells with fibroblasts
# Summary of the method: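 ICAM-1 levels measured by ELISA after 24 h chemical treatment of bronchial epithelial cell/dermal fibroblast co-cultures, read against DMSO baseline. Overt cytotoxicity checked in parallel cultures by sulforhodamine B staining.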
# CD90, THY1 (gene 7070) = assay: BSK_BF4T_CD90: BioMAP Diversity Plus: BF4T Assay for CD90 Biomarker Activity (AID 2284262); conditions: primary human bronchial epithelial cells with fibroblasts
# Summary of the method: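 CD90 levels by ELISA after 24 h treatment of human bronchial epithelial cell/dermal fibroblast cultures, analysed versus DMSO. Overt cytotoxicity checked in parallel cultures by sulforhodamine B staining.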
# [13] = read-out: Interleukin-8 (IL8), CXCL8 (gene 3576); assay: BSK_BF4T_IL8: BioMAP Diversity Plus: BF4T Assay for Interleukin-8 (IL8) Biomarker Activity (AID 2284263); conditions: primary human bronchial epithelial cells with fibroblasts
# Summary of the method: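 Human bronchial epithelial cells with dermal fibroblasts co-culture; IL-8 measured by ELISA 24 hours after dosing, fitted vs DMSO. Cytotoxicity tracked in parallel cultures by SRB total-protein staining.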
# [14] = read-out: Interleukin-1 alpha (IL1a), IL1A (gene 3552); assay: BSK_BF4T_IL1a: BioMAP Diversity Plus: BF4T Assay for Interleukin-1 alpha (IL1a) Biomarker Activity (AID 2284264); conditions: primary human bronchial epithelial cells with fibroblasts
# Summary of the method: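 ELISA read-out of IL-1α from bronchial epithelial cell/dermal fibroblast co-cultures 24 h after compound addition. Increases scored against DMSO negative control. Cytotoxicity monitored by sulforhodamine B staining of parallel cultures.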
# KRT18 (gene 3875) = assay: BSK_BF4T_Keratin818: BioMAP Diversity Plus: BF4T Assay for Keratin 818 Biomarker Activity (AID 2284266); conditions: primary human bronchial epithelial cells with fibroblasts
# Summary of the method: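 Keratin 8/18 levels quantified by ELISA after 24 h chemical treatment of bronchial epithelial cell/dermal fibroblast co-cultures, fitted in positive direction relative to DMSO. Parallel SRB staining tracks overt cytotoxicity.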
# [15] = read-out: Matrix Metallopeptidase 1 (MMP1), MMP1 (gene 4312); assay: BSK_BF4T_MMP1: BioMAP Diversity Plus: BF4T Assay for Matrix Metallopeptidase 1 (MMP1) Biomarker Activity (AID 2284270); conditions: primary human bronchial epithelial cells with fibroblasts
# Summary of the method: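 MMP-1 quantified by ELISA in primary human bronchial epithelial/dermal fibroblast co-cultures, 24 hours post-dosing, with DMSO as baseline; parallel sulforhodamine B staining (560 nm) tracks overt cytotoxicity.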
# [16] = read-out: Matrix Metallopeptidase 3 (MMP3), MMP3 (gene 4314); assay: BSK_BF4T_MMP3: BioMAP Diversity Plus: BF4T Assay for Matrix Metallopeptidase 3 (MMP3) Biomarker Activity (AID 2284271); conditions: primary human bronchial epithelial cells with fibroblasts
# Summary of the method: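 MMP-3 level read by ELISA after 24 h chemical exposure of bronchial epithelial cell/dermal fibroblast co-cultures, fitted upward relative to DMSO. Parallel cultures stained with 0.1% SRB after TCA fixation gauge overt cytotoxicity.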
structure (smiles),measurement,setting,value
CC(C)c1ccc(CO)cc1,outcome,[1],inactive
same,outcome,[2],inactive
same,outcome,"Decorin, DCN (gene 1634)",inactive
same,outcome,[3],inactive
same,outcome,[4],inactive
same,outcome,[5],inactive
Nc1ncc([N+](=O)[O-])s1,outcome,[1],inactive
same,outcome,[2],inactive
same,outcome,"Decorin, DCN (gene 1634)",inactive
same,outcome,[3],inactive
same,outcome,[4],inactive
same,outcome,[5],inactive
O=[N+]([O-])c1ccc2c3c(cccc13)CC2,outcome,[1],inactive
same,outcome,[2],inactive
same,outcome,"Decorin, DCN (gene 1634)",inactive
same,outcome,[3],inactive
same,AC50,[4],20 µM (active)
same,outcome,[5],inactive
O=S(=O)(c1ccc(Cl)cc1)c1ccc(Cl)cc1,outcome,[1],inactive
same,outcome,[2],inactive
same,outcome,"Decorin, DCN (gene 1634)",inactive
same,outcome,[3],inactive
same,outcome,[4],inactive
same,outcome,[5],inactive
BrCCBr,outcome,[1],inactive
same,outcome,[2],inactive
same,outcome,"Decorin, DCN (gene 1634)",inactive
same,outcome,[3],inactive
same,outcome,[4],inactive
same,outcome,[5],inactive
COC(=O)c1sccc1S(=O)(=O)NC(=O)Nc1nc(C)nc(OC)n1,outcome,[1],inactive
same,outcome,[2],inactive
same,outcome,"Decorin, DCN (gene 1634)",inactive
same,outcome,[3],inactive
same,outcome,[4],inactive
same,outcome,[5],inactive
CCOP(=S)(OCC)SCCS(=O)(=O)CC,outcome,[1],inactive
same,outcome,[2],inactive
same,outcome,"Decorin, DCN (gene 1634)",inactive
same,outcome,[3],inactive
same,outcome,[4],inactive
same,outcome,[5],inactive
COC(=O)Cc1ccccc1,outcome,[6],inactive
same,outcome,[7],inactive
COP(=S)(OC)Oc1c(Cl)cc(C)cc1Cl,outcome,[1],inactive
same,outcome,[2],inactive
same,outcome,"Decorin, DCN (gene 1634)",inactive
same,outcome,[3],inactive
same,outcome,[4],inactive
same,outcome,[5],inactive
COc1cc(OC)nc(NC(=O)NS(=O)(=O)c2ncccc2C(=O)N(C)C)n1,outcome,[1],inactive
same,outcome,[2],inactive
same,outcome,"Decorin, DCN (gene 1634)",inactive
same,outcome,[3],inactive
same,outcome,[4],inactive
same,outcome,[5],inactive
COP(=S)(OC)Oc1ccc(Sc2ccc(OP(=S)(OC)OC)cc2)cc1,outcome,[1],inactive
same,AC50,[2],20 µM (active)
same,outcome,"Decorin, DCN (gene 1634)",inactive
same,outcome,[3],inactive
same,AC50,[4],7.48 µM (active)
same,outcome,[5],inactive
CCNc1nc(NC(C)(C)C)nc(SC)n1,outcome,[1],inactive
same,outcome,[2],inactive
same,outcome,"Decorin, DCN (gene 1634)",inactive
same,outcome,[3],inactive
same,AC50,[4],31.5 µM (active)
same,outcome,[5],inactive
Nc1cccc2ccccc12,outcome,[1],inactive
same,AC50,[2],11.4 µM (active)
same,outcome,"Decorin, DCN (gene 1634)",inactive
same,outcome,[3],inactive
same,AC50,[4],20 µM (active)
same,outcome,[5],inactive
CCSC(C)CC1CC(=O)C(C(CC)=NOC/C=C/Cl)=C(O)C1 (stereo not given),outcome,[1],inactive
same,outcome,[2],inactive
same,outcome,"Decorin, DCN (gene 1634)",inactive
same,outcome,[3],inactive
same,outcome,[4],inactive
same,outcome,[5],inactive
CCCCCCCCC(=O)NCc1ccc(O)c(OC)c1,outcome,[1],inactive
same,outcome,[2],inactive
same,outcome,"Decorin, DCN (gene 1634)",inactive
same,outcome,[3],inactive
same,outcome,[4],inactive
same,outcome,[5],inactive
O=C(O)CCC(F)(C(F)(F)F)C(F)(F)F,outcome,[6],inactive
same,outcome,[8],inactive
same,outcome,[7],inactive
same,outcome,[9],inactive
same,outcome,[1],inactive
same,outcome,"CD69, CD69 (gene 969)",inactive
same,outcome,[10],inactive
same,outcome,[11],inactive
same,outcome,[12],inactive
same,outcome,[2],inactive
same,outcome,"CD90, THY1 (gene 7070)",inactive
same,outcome,[13],inactive
same,outcome,[14],inactive
same,outcome,"Decorin, DCN (gene 1634)",inactive
same,outcome,KRT18 (gene 3875),inactive
same,outcome,[3],inactive
same,outcome,[4],inactive
same,outcome,[5],inactive
same,outcome,[15],inactive
same,outcome,[16],inactive
CC(C)CCCCCCOC(=O)c1ccccc1C(=O)OCCCCCCC(C)C,outcome,[1],inactive
same,outcome,[2],inactive
same,outcome,"Decorin, DCN (gene 1634)",inactive
same,outcome,[3],inactive
same,outcome,[4],inactive
same,outcome,[5],inactive
O=Cc1cccc(Oc2ccccc2)c1,outcome,[1],inactive
same,outcome,[2],inactive
same,outcome,"Decorin, DCN (gene 1634)",inactive
same,outcome,[3],inactive
same,outcome,[4],inactive
same,outcome,[5],inactive
ClC(Cl)=C(Cl)C(Cl)=C(Cl)Cl,outcome,[1],inactive
same,AC50,[2],15.1 µM (active)
same,outcome,"Decorin, DCN (gene 1634)",inactive
same,outcome,[3],inactive
same,outcome,[4],inactive
same,outcome,[5],inactive
COC[C@H](C)N(C(=O)CCl)c1c(C)csc1C,outcome,[1],inactive
same,outcome,[2],inactive
same,outcome,"Decorin, DCN (gene 1634)",inactive
same,outcome,[3],inactive
same,outcome,[4],inactive
same,outcome,[5],inactive
